Calb FLC: C. albicans growth modulation with fluconazole; C. albicans CaCi-2 (fluconazole-resistant clinical isolate) + fluconazole, Alamar Blue growth, 48 h; growth inhibition, % (test concentration not listed); 0.57% of 300,000 active; AID 1979;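 active means growth inhibition above about 58% in most replicates, limit read from the data, passing the limit was not always enough; inconclusive means exactly half the replicates above a set limit; inactive means most replicates below a set limit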;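 further: all wells also contain fluconazole at 8 µg/ml as a sub-toxic cotreatment; 0% = median of DMSO wells and 100% = median of geldanamycin control wells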
Beta cell apopt: blocks beta cell apoptosis; INS-1E cytokine-induced death, ATP luminescence, 48 h; percent of positive-control rescue, neutral wells zero; 0.8% of 300,000 active; protection from apoptosis, % (concentration not given with the values);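 active means Every replicate reaches about 75%, or at least half do and their mean reaches it too, limit read from the data; inconclusive means At least half of replicates reach the limit but their mean does not; inactive means Under half of replicates reach the limit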;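 further: 0% = cytokine-treated negative control wells and 100% = positive control rescue; higher means more ATP so stronger rescue from cytokine killing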
CSC inhib: cancer stem cell inhibition. cancer stem cell-like cells viability, luminescence. inhibition, % at 7.5 µM. 1.1% of 300,000 active. AID 2717; in the data active means inhibition above about 75%; inconclusive means no clear call, values can overlap the other calls; tested in HMLE shEcad cells
Mdm2 MdmX PPI: inhibitors of human Mdm2/MdmX interaction; O15151+Q00987; SaOS-2 split-luciferase Mdm2/MdmX complementation, luminescence; inhibition, % at 8 µM; 3% of 330,000 active;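 active means inhibition of at least 50% at 8 µM in the primary screen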
MPTP inh: blocks calcium-induced mitochondrial swelling | 1.4% of 360,000 active | AID 602449 | isolated mouse mitochondria, Ca2+ swelling absorbance, 30 min | inhibition, % at 10 µM;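 active means inhibition of 50% or more, scaled per plate between neutral and stimulator controls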;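 further: 0% = DMSO wells given calcium and 100% = 1 mM EGTA wells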
Mdm2 MdmX conf: confirmation of human Mdm2/MdmX interaction inhibitors; shares compounds with Mdm2 MdmX PPI; Mdm2-MdmX binding, luminescent assay; inhibition, % at 8 µM; 55% of 10,000 active; AID 489028; in the data active means inhibition above about 40%
FLuc counter: inhibits full-length luciferase, flagging false Mdm2/MdmX hits; AID 504607; SaOS-2 full-length luciferase counterscreen, luminescence; shares compounds with Mdm2 MdmX PPI; inhibition, % at 8 µM; 77% of 6,200 active;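 active means mean inhibition at 8 µM reaching about 37%, which flags the compound as non-specific, limit read from the data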;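 further: p53-null SaOS-2 cells with luciferase driven by a doxycycline-inducible promoter; compound on cells about two nights before reading with doxycycline added after day one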
Starred values were filed as active, the others as inactive; ? = inconclusive; · = not tested or not shown. Only some compounds are listed: those with a hit (about 4.8% of all), similar ones and a draw of the others.

SMILES	Calb FLC	Beta cell apopt	CSC inhib	Mdm2 MdmX PPI	MPTP inh	Mdm2 MdmX conf	FLuc counter
CN(C)c1ccc(Nc2ncnc3ccc(Br)cc23)cc1	-2	-5	10	78*	-1	68*	37*
COc1ccc2c(-c3ccccc3)cc(=O)[nH]c2c1	33	4	2	9	-1	·	·
COc1ccc(CN(C(=O)c2ccccc2Br)C2CCS(=O)(=O)C2)cc1 (stereo not drawn)	3	-1	·	1	-2	·	·
CCCCNC(=O)C1c2ccccc2OCC(=O)N1Cc1cccnc1 (stereo not drawn)	·	·	·	·	0	·	·
O=C(c1cccc(Cl)c1)c1nn(-c2ccccc2)c(=O)cc1C(F)(F)F	16	107*	57	77*	4	32	·
O=C(Cc1c[nH]c2ccccc12)Nc1nnc(C2CC2)s1	-1	2	24	79*	2	65*	84*
COc1ccc(Cn2c(SCc3cc(C)ccc3C)nc3cc(OC)c(OC)cc3c2=N)cc1	-7	105*	142*	84*	26	100*	51*
CC(=O)c1cnc2nc(SCc3ccc(Cl)cc3)nn2c1C	1	0	-12	1	0	·	·
O=C(Nc1ccc(Cl)cc1)c1nc[nH]c1C(=O)NCCCCNC(=O)c1[nH]cnc1C(=O)Nc1ccc(Cl)cc1	·	7	68	99*	0	73*	69*
CCOC(=O)c1c(C)nsc1NC(=O)C1(C)CCN1C(=O)CC (stereo not drawn)	·	·	·	·	0	·	·
COc1ccc(C(=O)Nc2ccc(Oc3nc(C)nc4sc(-c5ccccc5)cc34)cc2)cc1OC	-7	35	37	56*	1	-4	·
O=C(COC(=O)C1CCCC1)Nc1ncc(Cl)cc1Cl	0	-1	-10	0	-2	·	·
CCOC1=C2[C@@H](CN(S(=O)(=O)c3ccc(C)cc3)[C@H]2c2ccccc2F)[C@H]2C(=O)N(C3CCCCC3)C(=O)[C@H]2C1	·	·	·	·	-1	·	·
Cn1c(/C=C/c2ccc(Cl)cc2)c([N+](=O)[O-])c(=O)n(C)c1=O	-6	-5	57	64*	0	44*	37*
Cc1cc(C(=O)COC(=O)c2ccc(O)cc2)c(C)n1-c1ccccc1F	20	-2	·	57*	1	64*	138*
Cc1ccc(O)c(C(=O)c2cnc3c(c2)CN(C)C(=O)N3)c1	-14	-11	21	63*	-2	49*	56*
COC(=O)[C@@]12CCCCN1[C@H](c1ccc(-c3ccc(Cl)c(Cl)c3)c(OC)c1)[C@H]1C(=O)N(C)C(=O)[C@H]12	·	16	·	65*	1	42*	44*
Cc1ccc(NC2=CC(=O)CC(C)(C)C2)cc1Cl	-16	-1	-7	0	-1	·	·
COc1cc(C(=O)C(=O)N2CCC(Cc3ccccc3)CC2)cc2ccccc12	·	·	·	·	-1	·	·
CCOC(=O)Cn1c(S(=O)(=O)Cc2ccc(F)cc2)nc(-c2ccccc2)c1-c1ccccc1	?	3	20	79*	0	56*	63*
Cc1cccc(-c2ocnc2C(=O)N2CCN(C(=O)c3cccs3)CC2)c1	1	6	7	4	0	·	·
COc1cc(C#Cc2c(-c3cncn3C)n(C)c3ccc(Br)cc23)cc(OC)c1	·	3	·	75*	0	-3	·
COc1cc(O)cc(O)c1C(=O)/C=C/c1ccccc1	10	1	34	52*	2	29	·
COC(=O)c1c(NC(=O)c2ccccc2[N+](=O)[O-])sc2c1CC(C)(C)NC2(C)C	-19	-8	-9	30	0	·	·
C=CCN1C=C/C(=C\C=C(C#N)C#N)c2ccccc21	11	24	23	34	48	·	·
SMILES	Calb FLC	Beta cell apopt	CSC inhib	Mdm2 MdmX PPI	MPTP inh	Mdm2 MdmX conf	FLuc counter
CCc1ccc(OCCNC(=O)c2ccccc2SCc2ccccc2)cc1	1	1	50	80*	1	80*	57*
COc1ccc(C(=O)C(CN2CCCC2)c2ccccc2)cc1 (stereo not drawn)	80*	-46	86*	99*	0	64*	28
CCOc1ccc(CCNC(=O)COc2cccc(-n3cnnn3)c2)cc1OCC	1	-6	-9	21	-1	·	·
CCOC(=O)C(C)(C)NS(=O)(=O)c1ccc(Cl)c([N+](=O)[O-])c1	-6	-2	-1	-27	0	·	·
Cc1cc(C(=O)CCl)c(C)n1CCc1ccccc1	-27	12	24	74*	·	43*	71*
CCOC(=O)C1=CCC(c2ccc(CC)cc2)N(S(=O)(=O)c2ccc(C)cc2)C1 (stereo not drawn)	·	·	·	·	3	·	·
COc1ccc2[nH]c3c(c2c1)CCNC3C1CC=C(C)CC1 (stereo not drawn)	-3	21	-4	67*	0	61*	57*
O=C(Nc1ccc2c(c1)oc1ccccc12)c1ccc2c(c1)OCO2	-6	15	25	-36	6	·	·
O=C(Nc1cccc([N+](=O)[O-])c1)c1cccc(C(=O)Nc2cccc([N+](=O)[O-])c2)c1	3	13	-11	76*	19	45*	71*
COc1cc(/C=N/n2cnc3scc(-c4cccs4)c3c2=O)cc(OC)c1OC	-10	8	55	61*	0	36	·
CCNC(=O)C1(C)CCCN(Cc2ccccc2-c2ccccc2)C1 (stereo not drawn)	·	·	·	·	0	·	·
CCc1noc(C)c1C(=O)Nc1ccc(F)c(F)c1F	1	-13	-8	-6	0	·	·
O=C(Nc1ccc2c(c1)OCCO2)C(c1cc2ccccc2o1)N1CCN(C/C=C/c2ccccc2)CC1 (stereo not drawn)	·	·	·	·	1	·	·
CCNc1nc(NC(C)(C)C)nc(N2CCCCC2)n1	42	41	23	51*	4	19	·
CCOc1ccc(C(=O)NNC(=O)C2CC(=O)N(c3ccc(C)cc3)C2)cc1 (stereo not drawn)	-4	-2	-1	-4	-1	·	·
COCCn1cnnc1SCC(=O)Nc1cc(OC)c([N+](=O)[O-])cc1C	114*	2	·	-18	0	·	·
CC(=O)C12CCCCC1CC1[C@@H]3CC(C)C4=CC(=O)CC[C@]4(C)C3CC[C@@]12C (stereo partly drawn)	-3	·	·	56*	0	6	·
COc1ccc(NC(=O)CSc2nc(C3CC3)nc3ccccc23)c(OC)c1	2	-4	-18	18	-1	·	·
COc1ccccc1N(C)S(=O)(=O)c1ccc(C(=O)NNC(=O)c2ccccc2O)cc1	·	·	·	62*	4	60*	48*

Bioassay records deposited in PubChem BioAssay by several laboratories.
